The values that follow come from the supplement of paper PMC11738630.

This assay deals with Salmonella enterica serovar Typhimurium 14028s. The assay is described as follows: approximate change in surviving CFU after surface colonization relative to water-only control (log10 CFU/mL change); higher = more surviving bacteria (less inhibition of surface colonization). The note with it: not stated (Biolog proprietary concentration), surface: plastic 96-well plate, 20-24 h at 25 °C.

For `OC[C@@H](O)[C@H](O)[C@@H](O)CO` [Xylitol], for the setting “Biolog plate: PM2, Biolog well: D8”, the “approximate change in surviving CFU (log10)” value (shortened to “approximate change … (log10)”) came to 1.01.

On to `C/C(=C/C(=O)O)C(=O)O` [Citraconic Acid], for which the “approximate change … (log10)” value (Biolog plate: PM2, Biolog well: E3) is 0.472.

On to `C[C@@H](O)CC(=O)O` [b-Hydroxy Butyric Acid], for which the “approximate change … (log10)” value (Biolog plate: PM2, Biolog well: E8) was -0.215.

For `O=C1O[C@H](CO)[C@@H](O)[C@H]1O` [D-Ribono-1,4-Lactone], the “approximate change … (log10)” value (Biolog plate: PM2, Biolog well: F7) is 0.944.

As to `O=C(O)CCCCCCCCC(=O)O` [Sebacic Acid], the “approximate change … (log10)” value (Biolog plate: PM2, Biolog well: F8) amounted to 0.429.

For the compound `NC(=O)CCC(=O)O` [Succinamic Acid], the “approximate change … (log10)” value (Biolog plate: PM2, Biolog well: F10) turned out to be 0.73.

`O=NO` [Nitrite]: where the note is “Biolog plate: PM3, Biolog well: A3”, the “approximate change … (log10)” value came out at 0.966.

`O=[N+]([O-])O` [Nitrate]: the “approximate change … (log10)” value (Biolog plate: PM3, Biolog well: A4) stood at 0.665.

Turning to `N[C@@H](Cc1ccc(O)cc1)C(=O)O` [L-Tyrosine], the “approximate change … (log10)” value (Biolog plate: PM3, Biolog well: C1) worked out at 0.3.

With `N[C@H](CCC(=O)O)C(=O)O` [D-Glutamic Acid], the “approximate change … (log10)” value (Biolog plate: PM3, Biolog well: C6) was found to be 0.837.

In the case of `CC(C)[C@@H](N)C(=O)O` [D-Valine], where the note is “Biolog plate: PM3, Biolog well: C9”, the “approximate change … (log10)” value is -0.172.

For the compound `CC(=O)N[C@@H](CCC(=O)O)C(=O)O` [N-Acetyl-L-Glutamic Acid], the “approximate change … (log10)” value (Biolog plate: PM3, Biolog well: D1) was determined as 0.751.

With `NCCc1c[nH]cn1` [Histamine], the “approximate change … (log10)” value (Biolog plate: PM3, Biolog well: E1) was -0.987.

For `CC(O)C(N)=O` (racemic) [D,L-Lactamide], the “approximate change … (log10)” value (Biolog plate: PM3, Biolog well: E7) is -1.78.

Turning to `OC[C@H]1OC(O)[C@@H](O)[C@@H](O)[C@@H]1O` (stereo partly drawn) [D-Mannose], the “approximate change … (log10)” value (Biolog plate: PM1, Biolog well: A11) was found to be 1.93.

Turning to `OC[C@@H](O)[C@H](O)[C@H](O)[C@@H](O)CO` [Dulcitol], under “Biolog plate: PM1, Biolog well: A12”, the “approximate change … (log10)” value came out at 1.03.

For `OC[C@@H](O)[C@@H](O)[C@H](O)[C@H](O)CO` [D-Mannitol], the “approximate change … (log10)” value (Biolog plate: PM1, Biolog well: B11) amounted to 2.19.

Regarding `O=C(O)CC(O)C(=O)O` (racemic) [D,L-Malic Acid], the “approximate change … (log10)” value (Biolog plate: PM1, Biolog well: C3) is 1.05.

`OC[C@H]1O[C@H](O)[C@H](O)[C@@H](O)[C@@H]1O` [a-D-Glucose]: the “approximate change … (log10)” value (Biolog plate: PM1, Biolog well: C9) came out at 2.34.

Take `CCC(=O)O` [Propionic Acid]: the “approximate change … (log10)” value (Biolog plate: PM1, Biolog well: F7) is -0.987.

Turning to `O=C(O)C[C@H](O)C(=O)O` [L-Malic Acid], under “Biolog plate: PM1, Biolog well: G12”, the “approximate change … (log10)” value was 1.01.

Regarding `NCC(=O)N1CCC[C@H]1C(=O)O` [Glycyl-L-Proline], the “approximate change … (log10)” value (Biolog plate: PM1, Biolog well: H1) worked out at 0.58.

For `OCC1(O)OC[C@@H](O)[C@@H](O)[C@H]1O` (stereo partly drawn) [D-Psicose], under “Biolog plate: PM1, Biolog well: H5”, the “approximate change … (log10)” value is 1.35.

For the compound `CC(=O)C(=O)O` [Pyruvic Acid], the “approximate change … (log10)” value (Biolog plate: PM1, Biolog well: H8) was -0.494.

Turning to `O=C(O)[C@H]1OC(O)[C@H](O)[C@@H](O)[C@H]1O` (stereo partly drawn) [D-Galacturonic Acid], the “approximate change … (log10)” value (Biolog plate: PM1, Biolog well: H10) worked out at 1.09.

In the case of `OC[C@H]1O[C@H](OC[C@H]2O[C@H](O[C@H]3[C@H](O)[C@@H](O)[C@@H](O)O[C@@H]3CO)[C@H](O)[C@@H](O)[C@@H]2O[C@H]2O[C@H](CO)[C@@H](O)[C@H](O)[C@H]2O)[C@H](O)[C@@H](O)[C@@H]1O` [Glycogen], the “approximate change … (log10)” value (Biolog plate: PM2, Biolog well: A8) turned out to be 0.944.

Take `OC1OC[C@@H](O)[C@@H](O)[C@@H]1O` (stereo partly drawn) [D-Arabinose]: for the setting “Biolog plate: PM2, Biolog well: B5”, the “approximate change … (log10)” value was 0.408.

Consider `OC[C@H](O)C(O)[C@@H](O)CO` [L-Arabitol], for which the “approximate change … (log10)” value (Biolog plate: PM2, Biolog well: B7) was determined as 1.12.

Consider `OC[C@@H](O)[C@@H](O)CO` [i-Erythritol], for which the “approximate change … (log10)” value (Biolog plate: PM2, Biolog well: B10) came out at 1.35.

With `OC[C@@H](O)[C@@H](O[C@@H]1O[C@H](CO)[C@H](O)[C@H](O)[C@H]1O)[C@H](O)[C@@H](O)CO` [Lactitol], the “approximate change … (log10)” value (Biolog plate: PM2, Biolog well: C3) is 1.05.

`CO[C@H]1O[C@H](CO)[C@@H](O)[C@H](O)[C@H]1O` [a-Methyl-D-Glucoside]: the “approximate change … (log10)” value (Biolog plate: PM2, Biolog well: C6) turned out to be 1.2.

With `CO[C@H]1O[C@H](CO)[C@@H](O)[C@H](O)[C@@H]1O` [a-Methyl-D-Mannoside], the “approximate change … (log10)” value (Biolog plate: PM2, Biolog well: C10) is 0.0215.

`CO[C@@H]1OC[C@@H](O)[C@H](O)[C@H]1O` [b-Methyl-D-Xyloside]: the “approximate change … (log10)” value (Biolog plate: PM2, Biolog well: C11) was -0.215.

As for `O=C(CO)[C@@H](O[C@H]1O[C@H](CO)[C@@H](O)[C@H](O)[C@H]1O)[C@H](O)[C@H](O)CO` [Turanose], the “approximate change … (log10)” value (Biolog plate: PM2, Biolog well: D7) was 0.88.

`CCCCCC(=O)O` [Caproic Acid]: the “approximate change … (log10)” value (Biolog plate: PM2, Biolog well: E2) is -0.859.

Take `NC(=O)NC(N)=O` [Biuret]: the “approximate change … (log10)” value (Biolog plate: PM3, Biolog well: A6) is -0.258.

As to `N[C@@H](CS)C(=O)O` [L-Cysteine], under “Biolog plate: PM3, Biolog well: A11”, the “approximate change … (log10)” value was 0.88.

Turning to `NC(=O)C[C@@H](N)C(=O)O` [D-Asparagine], the “approximate change … (log10)” value (Biolog plate: PM3, Biolog well: C4) worked out at 0.644.

On to `CN` [Methylamine], for which the “approximate change … (log10)” value (Biolog plate: PM3, Biolog well: D5) is -1.05.

Take `O=c1cc[nH]c(=O)[nH]1` [Uracil]: the “approximate change … (log10)” value (Biolog plate: PM3, Biolog well: F10) was 1.14.

Regarding `O=c1[nH]c(=O)c2nc[nH]c2[nH]1` [Xanthine], under “Biolog plate: PM3, Biolog well: G1”, the “approximate change … (log10)” value stood at 0.408.

On to `OC[C@H]1O[C@@H](n2cnc3c(O)nc(O)nc32)[C@H](O)[C@@H]1O` [Xanthosine], for which the “approximate change … (log10)” value (Biolog plate: PM3, Biolog well: G2) was determined as 0.751.

Regarding `NC(=O)NC1NC(=O)NC1=O` (configuration not stated) [Allantoin], the “approximate change … (log10)” value (Biolog plate: PM3, Biolog well: G5) came out at 0.258.

With `O=C1NC(=O)C(=O)N1` [Parabanic Acid], the “approximate change … (log10)” value (Biolog plate: PM3, Biolog well: G6) was -2.58e-05.

`C[C@H](N)C(=O)N[C@@H](CC(=O)O)C(=O)O`: the “approximate change … (log10)” value (Biolog plate: PM3, Biolog well: H1) turned out to be 0.58.

Turning to `C[C@H](N)C(=O)N[C@@H](CCC(=O)O)C(=O)O`, for the setting “Biolog plate: PM3, Biolog well: H3”, the “approximate change … (log10)” value is 0.451.

In the case of `CSCC[C@H](NC(=O)CN)C(=O)O`, the “approximate change … (log10)” value (Biolog plate: PM3, Biolog well: H11) was -0.558.

As for `N[C@@H](CC(=O)O)C(=O)O` [L-Aspartic Acid], the “approximate change … (log10)” value worked out at 0.644 (Biolog plate: PM1, Biolog well: A7) and 0.451 (Biolog plate: PM3, Biolog well: A10).

For the compound `O=C(O)[C@@H]1CCCN1` [L-Proline], the “approximate change … (log10)” value by setting is: (Biolog plate: PM1, Biolog well: A8) 0.107; (Biolog plate: PM3, Biolog well: B9) 0.0858.

Turning to `C[C@@H](N)C(=O)O` [D-Alanine], the “approximate change … (log10)” value was 0.622 (Biolog plate: PM1, Biolog well: A9) and 0.343 (Biolog plate: PM3, Biolog well: C3).

Turning to `N[C@H](CO)C(=O)O` [D-Serine], the “approximate change … (log10)” value runs as follows: (Biolog plate: PM1, Biolog well: B1) 1.14; (Biolog plate: PM3, Biolog well: C8) 0.279.

As for `N[C@@H](CCC(=O)O)C(=O)O` [L-Glutamic Acid], the “approximate change … (log10)” value by setting is: (Biolog plate: PM1, Biolog well: B12) 1.24; (Biolog plate: PM3, Biolog well: A12) 0.279.
